# Among all 97,000 compounds or so, about 210 (0.22%) were called active. This excerpt belongs to a sample that is enriched for actives. Values without a mark were called inactive. No stated cut-off is given here; in the data, active means inhibition above about 45%; inactive means the rest.
# Target: Sphingosine 1-phosphate receptor 2 (Homo sapiens) (UniProt O95136)
# Experiment: human S1P2 receptor antagonists, primary screen, cell-based (AID 736);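 further: CRE beta-lactamase reporter cells expressing human S1P2 stimulated with S1P; 0% = agonist at EC80 alone and 100% = agonist plus reference antagonist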
# Settings: cell-based S1P2 antagonist assay, at 5 µM, stronger effect = higher value
# Chain of Sphingosine 1-phosphate receptor 2 (Homo sapiens) (O95136 whole entry, looked up): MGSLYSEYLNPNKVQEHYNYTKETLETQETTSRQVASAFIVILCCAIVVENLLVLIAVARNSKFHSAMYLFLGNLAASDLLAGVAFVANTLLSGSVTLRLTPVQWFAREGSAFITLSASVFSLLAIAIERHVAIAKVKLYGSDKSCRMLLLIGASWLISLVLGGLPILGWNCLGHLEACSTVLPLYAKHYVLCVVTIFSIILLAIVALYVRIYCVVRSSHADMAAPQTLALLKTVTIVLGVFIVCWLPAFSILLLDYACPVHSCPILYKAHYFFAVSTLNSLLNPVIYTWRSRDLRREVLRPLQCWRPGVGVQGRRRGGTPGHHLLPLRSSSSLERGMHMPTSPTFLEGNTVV
row,SMILES,inhibition
1,Cc1cc(C)cc(OCC(=O)NNC(=O)c2cc3ccccc3oc2=O)c1,-16.6%
2,CCCNC(=S)N1CCC(NC(=O)C23CC4CC(CC(C4)C2)C3)CC1,22.7%
3,CCN(CC)C(=O)CSc1nnc(CNc2ccc(F)cc2)n1Cc1ccco1,-21.8%
4,COc1cc(/C=C(/NC(=O)c2ccccc2)C(=O)Nc2cccc(O)c2)c([N+](=O)[O-])cc1OC,-3.81%
5,Cc1cccc(C)c1OC(=O)CSc1nnc(-c2ccccc2)o1,-20%
6,CC(=O)NNc1cc(=O)c2c(=O)n(C)c(=O)n(C)c2[nH]1,22.2%
7,C=CCO/N=C(\C)c1c(O)c(C)c(-c2ccccc2)n(-c2ccccc2)c1=O,1.26%
8,Clc1ccccc1SCc1nc2ccccc2[nH]1,11.2%
9,Cc1cc(N2CCN(Cc3ccc4c(c3)OCO4)CC2)n2ncnc2n1,13.4%
10,CC(C)C(NC(=O)c1ccc(Cl)cc1)C(=O)O (centres undefined),18.8%
11,CC1=C/C(=N\OS(=O)(=O)c2ccccc2)C=CC1=O,82.9% (active)
12,CC1CC(C)CN(CC(=O)N2c3ccccc3CCc3ccccc32)C1 (centres undefined),3.76%
13,COc1ccc(Cc2nnc(SC)[nH]c2=O)cc1,-19.6%
14,O=C(COc1ccc(Cl)cc1)NCCSc1ccccc1,-5.9%
15,O=C(NCCCCCCNC(=O)NCc1ccco1)NCc1ccco1,-14.7%
16,Cc1ccc(S(=O)(=O)c2ccc(Oc3ccccc3)cc2)cc1,-7.17%
17,CC(C)CCOc1ccc(C(=O)C[N+]2(C)CCOCC2)cc1,8.2%
18,CS(=O)(=O)N1CCN(c2ccc(C(=O)NC3C4CC5CC(C4)CC3C5)cc2[N+](=O)[O-])CC1 (centres undefined),-2.62%
19,COc1ccccc1NC(=O)/C=C/C(N)=O,-12.8%
20,CC(C)N(c1ccccc1)c1ncnc(NCCC(=O)O)c1[N+](=O)[O-],15.5%
21,O=c1c2ccccc2c(-c2ccc(F)cc2)nn1-c1ccc(C(F)(F)F)cc1,8.3%
22,COc1ccc(Br)cc1CN1CCN(C(=O)c2cccc(OC)c2OC)CC1,-12.2%

row,SMILES,inhibition
1,CCC(C)NC(=O)c1ccccc1NC(=O)c1ccccc1N(C)S(C)(=O)=O (centres undefined),-10.9%
2,COc1ccc(/C=C(\NC(=O)c2ccc(OC)c(OC)c2)C(=O)NCCc2c[nH]c3ccccc23)cc1,8.6%
3,O=C(NC1CCCCC1)c1ccc(CNc2c(N3CCOCC3)c(=O)c2=O)cc1,-21.1%
4,CSc1nc(N(C)NC(=O)c2cccc(C)c2)c2ccccc2n1,5.9%
5,COc1ccc(C(F)(F)F)cc1N/C=C\c1nnnn1-c1ccc(C)cc1,-17.3%
6,CC(=O)Oc1ccc(C(C)=O)c2c1OCCO2,-13%
7,COc1ccc(Nc2ncc(C(=O)N3CCN(c4ccccc4OC)CC3)c3ccccc23)cc1,-4.51%
8,Cc1ccc(OCc2nnc(NC(=O)OCC(C)C)s2)cc1,-11.9%
9,COc1ccc(C2CC(=O)Nc3sc(=N)c4c(N)c(C#N)c(N)nc4c32)cc1OC (centres undefined),-38.4%
10,O=C(CSCc1c(Cl)cccc1Cl)NN1C(=O)c2ccccc2C1=O,7.21%
11,COC(=O)/C(NC(C)=O)=C(\C)c1ccc(Cl)cc1,-17.7%
12,O=c1cc(N2CCN(Cc3ccccc3)CC2)c(-c2ccccc2)n[nH]1,11.6%
13,COc1ccc(C2C(C(C)=O)=C(O)C(=O)N2Cc2cccnc2)cc1 (centres undefined),5.26%
14,CC(C)OCCCNc1ncnc2c1[nH]c1ccc(F)cc12,65.9% (active)
15,O=[N+]([O-])c1ccccc1/C=N/n1c(COc2ccccc2)n[nH]c1=S,18.3%
16,Cc1cc(C=O)c(C)n1-c1ccc(NC2CCCCC2)c([N+](=O)[O-])c1,4.51%
17,Cc1ccccc1-n1nc(C)c2cc(C(=O)NC3CC3)sc21,2.59%
18,C=C(C)C(=O)Nc1cccc(C(C)=O)c1,-17.2%
19,CCCCc1nnc(NC(=O)CS(=O)(=O)Cc2ccccc2)s1,11.7%
20,CC(NC(=O)C1CCC(CNc2c(N3CCOCC3)c(=O)c2=O)CC1)c1ccccc1 (centres undefined),4.51%
21,Cc1cc(O)cc(O)c1C(=O)Cc1cnn(-c2ccccc2)c1,-8.95%
22,CCOC(=O)c1cc2ccccc2nc1C,-7.13%

row,SMILES,inhibition
1,Cc1c(C=O)c2ccccn2c1C(=O)c1ccncc1,-13%
2,O=C(Nc1cccc2ncccc12)c1ccc(-c2ccc(Cl)cc2Cl)o1,20.4%
3,CCOc1cc(-c2cc(-c3ccc(OC)cc3)nc(N)c2C#N)ccc1O,-25.8%
4,Cc1ccc(S/C(=N\S(=O)(=O)c2ccc(Cl)cc2)c2ccccc2)cc1,-10.2%
5,CN(C)c1ccc(NC(=S)N(CCc2ccccc2)C2CC(=O)N(c3c(Cl)cccc3Cl)C2=O)cc1 (centres undefined),14.5%
6,CCn1c(SCc2ccc(C)cc2)nnc1-c1nn(-c2ccccc2)ccc1=O,7.22%
7,O=C(O)c1cccnc1NC1CCCC1,-6.46%
8,CCN(CC)S(=O)(=O)c1cc([N+](=O)[O-])ccc1NNC(=O)Nc1ccccc1,-2.47%
9,O=C(NC(Nc1nc2ccc([N+](=O)[O-])cc2s1)(C(F)(F)F)C(F)(F)F)c1ccccc1,97.3% (active)
10,O=C1COc2ccc(NC(=O)N3CCN(c4ccc(F)cc4)CC3)cc2N1,9.28%
11,Cc1nn(Cc2ccc(F)cc2)c(C)c1NC(=O)c1noc2c1CCc1ccccc1-2,2.56%
12,Cc1ccc(C(=O)/C=C/c2c(C)nn(-c3ccccc3)c2Cl)cc1,-1.65%
13,Cc1ccc(CN(N=Nc2nonc2N)c2nonc2N)c(C)c1,-6.92%
14,CC1CCN(C(=O)CN(c2ccc(Oc3ccccc3)cc2)S(C)(=O)=O)CC1,-1.57%
15,O=C1Cc2ccccc2Sc2ccc(Cl)cc21,1.39%
16,CCNC(=S)Nc1cccc(Cl)c1C,13.9%
17,Cc1nc2ccccc2cc1O,-18.9%
18,Cc1cc(C)n2nc(C(=O)NC(C)(C)C)nc2n1,-24.4%
19,CCOc1c(Br)cc(/C=C2\C(=O)N(CCC#N)N=C2C)cc1OC,-33.3%
20,O=C(O)C1CCN(C(=O)OCc2ccccc2)CC1,9.58%
21,CC(=O)c1ccc2c(c1)c1ccccc1n2CC(C)C,-13.4%
22,Cc1ccc(N(Cc2ccc(C(=O)Nc3ccccc3C(=O)NCc3ccco3)cc2)S(C)(=O)=O)cc1C,29.7%

row,SMILES,inhibition
1,O=C(Nc1nccs1)C1CCN(S(=O)(=O)c2ccc(Cl)c(C(F)(F)F)c2)CC1,13.1%
2,COc1cccc(/C=N\Nc2nncc(-c3ccccc3)n2)c1,20.6%
3,Clc1ccc(Cl)c(Oc2ccc(Oc3nc(Cl)ccc3Cl)cc2)n1,-3.25%
4,O=C(Nc1ccc2ccccc2c1)Nc1ccc2snnc2c1,-5.16%
5,CC(N=Cc1nc(-c2ccccc2)oc1O)c1ccccc1 (centres undefined),-15.5%
6,Cc1ccc(-n2nc3cc(C)c(NC(=O)c4cccnc4)cc3n2)cc1,3.29%
7,Cc1ccc(-c2cc(C(=O)NCC3CCCO3)c3ccccc3n2)o1 (centres undefined),6.28%
8,C=CCNC(=O)c1csc(-c2ccccc2)n1,5.01%
9,COC(=O)c1cccc(-n2[nH]nnc2=S)c1,15.5%
10,Cc1ccc(-c2nc(C)sc2CC(=O)O)cc1,10.8%
11,Cc1nn(-c2ccccc2)c(Cl)c1C(=O)Nc1ccccc1,-0.13%
12,COc1ccc(-n2c(C)csc2=S)cc1,-2.06%
13,Cc1cc(-c2ccc(/C=N/n3cnnc3)o2)c([N+](=O)[O-])cc1C,1.7%
14,Cc1cc2cc3c(N)[nH]nc3nc2cc1C,6.72%
15,Cc1csc(OCC(=O)Nc2ccc(C)c(C)c2)n1,6.53%
16,CC(=O)Nc1cc(C(=O)O)ccc1S(=O)(=O)c1ccc(Cl)cc1,3.81%
17,CCn1c2ccccc2c2cc(NC(=S)N3CCOCC3)ccc21,7.28%
18,Cc1ccc(N2CCN(/N=C/c3cccs3)CC2)cc1,22.6%
19,CC(C)CC[n+]1ccn(C2=C([O-])c3ccccc3C(=O)/C2=N\S(=O)(=O)c2ccccc2)c1,18.2%
20,COC(=O)CN(C(=S)Nc1ccc(Cl)cc1)C1CC(=O)N(c2ccc(OC)cc2)C1=O (centres undefined),54.6% (active)
21,ONC(=Nc1ccccc1)c1ccccc1Cl,-2.09%
22,CCOC(=O)c1c(NC(=O)c2ccc(N3CCOCC3)c([N+](=O)[O-])c2)sc(C)c1C,-6.51%

row,SMILES,inhibition
1,Cc1ccc(CN(C(=O)c2sc3ccccc3c2Cl)C2CCS(=O)(=O)C2)cc1 (centres undefined),15.7%
2,CCCCCCC(=O)Nc1nc(C)c(-c2csc(Nc3cc(Cl)ccc3OC)n2)s1,8.39%
3,O=C(/C=C/Sc1ncn[nH]1)c1ccc(Cl)cc1,59.7% (active)
4,CCSc1nnc(NC(=O)c2ccc(C)cc2)s1,0.05%
5,O=C(Nc1nnc(CCOCCOCCc2nnc(NC(=O)c3ccco3)s2)s1)c1ccco1,0.16%
6,O=C(CCNS(=O)(=O)c1ccccc1C(F)(F)F)NCc1ccc2c(c1)OCO2,-42.1%
7,Cc1noc(COc2ccccc2OCc2onc(C)c2Cl)c1Cl,-6.44%
8,COc1ccc(N(CC(=O)N/N=C/c2cccc3c2OCCO3)S(=O)(=O)c2ccc(NC(C)=O)cc2)cc1,10.2%
9,CCOc1ccc(C(O)Cc2nc3ccccc3n2C)cc1 (centres undefined),-0.2%
10,O=C(/C=C/c1ccc(Cl)cc1Cl)c1cccnc1,-15.8%
11,CNC(=O)/C(=C\C=C\c1ccccc1)NC(=O)c1ccc([N+](=O)[O-])cc1,10.7%
12,O=C1C(Cl)=C(N2CCOCC2)C(=O)N1c1ccccc1,11.4%
13,O=C(Nc1cccc(-c2nc3ncccc3o2)c1)c1ccco1,-19.4%
14,O=C(NCC1CCCO1)c1ccc2ccccc2n1 (centres undefined),-13.9%
15,COc1ccc(-c2noc(CSc3ccc(C)cc3)n2)cc1,8.11%
16,Cc1ccc(S(=O)(=O)NCCSC(C)(C)C)cc1,-2.88%
17,CC(C)(C)c1ccc(C(=O)CSc2ncn[nH]2)cc1,19.4%
18,COc1ccc2[nH]c(=O)c(CNc3ccc(C)c(C)c3)cc2c1,17.9%
19,Cc1cc(C)c([N+](=O)[O-])cc1-c1ccc(/C=N/NC(=O)c2nonc2N)o1,-20.8%
20,CCc1nnc(NC(=O)CSc2nc3ccccc3c(=O)n2CCCOC)s1,2.95%
21,CCn1c(CNC(=O)c2ccccc2)nnc1SCC(=O)N1CCN(c2ccccc2)CC1,2.56%

# — PubChem BioAssay AID736 (The Scripps Research Institute Molecular Screening Center, 2007)
